The values below come from PubChem BioAssay AID588649 (The Scripps Research Institute Molecular Screening Center, 2011).

The other results are listed elsewhere or left out. The source made the active and inactive calls. Rule as the data show it: active = inhibition above about 40%; inactive = the rest.

The subject of this assay is Fam108b (ABHD17B) [Mus musculus]. Put plainly: mouse ABHD17B hydrolase inhibitors – biochemical, gel-based ABPP, soluble recombinant form, HTS hits, late-stage follow-up (AID 588649). The settings on record: fluorophosphonate probe, at 20 µM, hits give high values.
Turning to `Nc1ccc2nc3c(=O)[nH]c(=S)[nH]c3nc2c1`, the inhibition is 0% (inactive).

As to `COc1ccc(/C=C/C(=O)OCC(=O)Nc2cccc(Oc3ccccc3)c2)c(OC)c1`, the inhibition is 90% (active).

Consider `CC[N+](C)(CC)CCC[n+]1c(-c2ccccc2)c2cc(N)ccc2c2ccc(N)cc21`, for which the inhibition was 25% (inactive).

`Oc1c(Cl)cc(Cl)c(Cl)c1Cc1c(O)c(Cl)cc(Cl)c1Cl`: the inhibition was 65% (active).

Take `Cc1ccc(S(=O)(=O)N=C2C=C(Sc3ncn[nH]3)C(=O)c3ccccc32)cc1`: the inhibition is 90% (active).

As for `COc1ccc(NS(=O)(=O)c2cc(NC(=O)CC(=O)c3ccc([N+](=O)[O-])cc3)ccc2C)cc1`, the inhibition was 25% (inactive).

For `O=C(Nc1ccc(-c2csc(Nc3cccc(C(F)(F)F)c3)n2)cc1)c1cccc(C(F)(F)F)c1`, the inhibition was 85% (active).

As to `O=C(NNc1c2ccccc2nc2ccccc12)c1cc2ccccc2cc1O`, the inhibition is 10% (inactive).
